Growth data for 17 compounds are collected here from PubChem BioAssay (NCI).

Test systems include T-47D breast; BT-549 breast; MDA-MB-435 melanoma; SW-620 colon; MCF7 breast; HCT-116 colon; KM12 colon; HCC-2998 colon.
Test in all cases: NCI-60 one-dose screen, 48 h (100 = growth as untreated, 0 = no growth, -100 = all killed)
Settings in all cases: 10 µM unless noted

The structures appear in SMILES notation. Compounds without any hit were thinned out: in the full panel of roughly 83,000, 20% have a hit.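 Percent growth is the endpoint: 0 to 100 indicates growth inhibition (40 means 60% inhibition), 0 means no net growth, and negative values indicate cell death.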 Values without a mark were called inactive. Activity calls are given as the source filed them. The calls were made as follows: active = growth percent below 10; inactive = the rest.

For the compound `CC1(C)CC2=C3C=C[C@@H]4[C@@]5(C)CCC(=O)C(C)(C)[C@@H]5CC[C@@]4(C)[C@]3(C)CC[C@@]2(C(=O)O)C[C@H]1O`, the growth with T-47D breast was 20.3%; in the test on BT-549 breast, 34.3%; in the test on MDA-MB-435 melanoma, 27.1%; in the test on SW-620 colon, 32.9%; with MCF7 breast, 14.7%; with HCT-116 colon it was 0.846% (active). For the same compound, in the test with KM12 colon, the growth is 27%.
As to `Cc1ccc(S(=O)(=O)Oc2ccc3sc4cccc(NCCN(C)C)c4c(=O)c3c2)cc1`, the growth is -69.8% (active) in the test on T-47D breast; -88.6% (active) in the test with BT-549 breast; -96.3% (active) in the test on MDA-MB-435 melanoma; -92.4% (active) with SW-620 colon; -86.7% (active) in the test on MCF7 breast; -82.9% (active) with HCT-116 colon. Besides, the growth with KM12 colon is -85% (active).
In the case of `O=C1c2ccccc2C(=O)c2c1c(C(=O)NCc1ccccc1)c1ccccn21`, the growth in the test on T-47D breast was 103%; in the test with BT-549 breast it was 101%; in the test on MDA-MB-435 melanoma, 103%; in the test on SW-620 colon it was 94.2%; in the test on MCF7 breast it was 79%; in the test with HCT-116 colon it was 97.1%. Further, the growth was 99.9% with HCC-2998 colon and 101% in the test with KM12 colon.
As to `Cc1ccc(S(=O)(=O)N2CCC(=O)c3ccccc32)cc1`, the growth with T-47D breast is 78.7%; with BT-549 breast it was 65.6%; in the test with MDA-MB-435 melanoma it was 6.12% (active); with SW-620 colon, 44.7%; in the test with MCF7 breast, 40.5%; in the test with HCT-116 colon it was 59.4%. Besides, the growth in the test on KM12 colon is 33.5%.
In the case of `FC(F)(F)c1ccc(Cn2cc(CSc3nc4ccccc4s3)nn2)cc1`, the growth is 90% in the test with T-47D breast; 92.3% in the test on BT-549 breast; 101% with MDA-MB-435 melanoma; 98.1% with SW-620 colon; 92.8% with MCF7 breast; 98.2% in the test on HCT-116 colon. Moreover, the growth in the test with KM12 colon was 99%.
`CCCCNC(=O)c1cc([N+](=O)[O-])cc(C2CCCCC2)c1O`: the growth is 12% in the test on T-47D breast; 36.5% in the test with BT-549 breast; 33.3% with MDA-MB-435 melanoma; 68.6% in the test with SW-620 colon; 39.3% in the test with MCF7 breast; 25% in the test with HCC-2998 colon. In addition, the growth with KM12 colon is 39.5%.
As for `O=S(=O)(NCCNc1nccc(-c2c(-c3ccc(F)c(O)c3)nc3sccn23)n1)c1ccc(F)cc1`, the growth was 35.9% in the test with T-47D breast; 49.5% in the test with BT-549 breast; 4.98% (active) in the test on MDA-MB-435 melanoma; 29.5% in the test on SW-620 colon; 17.1% with MCF7 breast; 6.5% (active) in the test on HCT-116 colon. In addition, in the test on KM12 colon, the growth was 25.7%.
For the compound `COc1ccc(/C=C2\COc3ccc(O)cc3C2=O)cc1`, the growth is 87.9% in the test with T-47D breast; 87.8% in the test on BT-549 breast; 78.7% in the test with MDA-MB-435 melanoma; 84.6% in the test with SW-620 colon; 15.4% in the test with MCF7 breast; 77.7% in the test on HCT-116 colon. In the test on KM12 colon, the growth is 58%.
Take `COc1cccc(C(=O)NNc2nc(Cl)nc(Cl)n2)c1`: the growth with T-47D breast is 91.6%; with BT-549 breast it was 103%; in the test on MDA-MB-435 melanoma, 105%; in the test on SW-620 colon, 107%; with MCF7 breast, 82.8%; in the test on HCC-2998 colon, 95.2%. For the same compound, the growth with KM12 colon is 105%.
As for `O=C(c1c[nH]c2ccccc12)c1n[nH]c(=S)n1-c1cccc(Br)c1`, the growth is 26.1% in the test with T-47D breast; 120% with BT-549 breast; 102% with MDA-MB-435 melanoma; 94.6% in the test on SW-620 colon; 33.4% with MCF7 breast; 38.8% with HCC-2998 colon. The growth with KM12 colon was 50.7%.
Regarding `O=C(NNC(=O)c1nc2cc(F)ccc2n2cccc12)c1cnccn1`, the growth is 38.5% in the test with T-47D breast; 66% with BT-549 breast; 36.2% in the test with MDA-MB-435 melanoma; 26.4% with SW-620 colon; 34.8% in the test with MCF7 breast; 50.7% with HCC-2998 colon. In addition, the growth in the test on KM12 colon is 28%.
Regarding `Cc1ccc2c(-c3nnc(N)s3)cc(=O)oc2c1C`, the growth with T-47D breast is 72.9%; in the test with BT-549 breast it was 101%; in the test on MDA-MB-435 melanoma it was 96.1%; in the test on SW-620 colon, 97.8%; in the test on MCF7 breast, 93.4%; in the test with HCC-2998 colon, 113%. Further, the growth in the test on KM12 colon is 105%.
Consider `COc1ccc(Oc2nc(Nc3ccc(N4CCOCC4)cc3)ncc2NC(=O)Nc2cc(OC)cc(OC)c2)cc1`, for which the growth is 48.8% with T-47D breast; 12.5% in the test with BT-549 breast; 6.76% (active) with MDA-MB-435 melanoma; 19.6% with SW-620 colon; 41.7% with MCF7 breast; 9.48% (active) with HCC-2998 colon. For the same compound, the growth with KM12 colon was 24%.
For the compound `CC/C=C\CCC/C=C1/C(=O)C=C[C@@H]1C/C=C\CCCC(=O)OC`, the growth with T-47D breast is 34.4%; in the test with BT-549 breast, -25% (active); in the test with MDA-MB-435 melanoma, -22.3% (active); in the test on SW-620 colon, 3.05% (active); with MCF7 breast, 17%; in the test with HCC-2998 colon, 8.12% (active). In addition, the growth in the test with KM12 colon was -20.6% (active).
Take `Cc1ccc(-c2nc(-c3cn(C)c4ncccc34)cs2)cc1`: the growth in the test with T-47D breast is -3.08% [100 µM] (active); in the test on BT-549 breast, -42.1% [100 µM] (active); with MDA-MB-435 melanoma, -39.5% [100 µM] (active); in the test with SW-620 colon, -11.6% [100 µM] (active); in the test with MCF7 breast, -18% [100 µM] (active); with HCC-2998 colon, -67.9% [100 µM] (active). For the same compound, the growth in the test on KM12 colon is -55.5% [100 µM] (active).
As for `O=C(NNC(=O)c1ccc(NC(=O)c2ccccn2)cc1)Nc1ccc2ccccc2c1`, the growth in the test on T-47D breast was 106%; in the test on BT-549 breast, 107%; in the test on MDA-MB-435 melanoma, 110%; with SW-620 colon it was 116%; with MCF7 breast, 96%; in the test with HCT-116 colon, 102%. Moreover, the growth with KM12 colon was 102%.
For the compound `COC(=O)c1c2c(c(C)[n+]([O-])c1C)C(=O)C(NCc1ccc(OC)cc1)=CC2=O`, the growth was 3.48% (active) with T-47D breast; 56% in the test on BT-549 breast; -67.6% (active) in the test with MDA-MB-435 melanoma; 6.71% (active) in the test with SW-620 colon; -7.88% (active) in the test with MCF7 breast; 15.1% with HCC-2998 colon. For the same compound, the growth in the test with KM12 colon was 14.3%.
